The values below come from PubChem BioAssay AID1851 (National Center for Advancing Translational Sciences (NCATS), 2009).

Usually AC50 stands for the concentration at which the activity in the assay is half-maximal.

The whole screen tested about 16,000 compounds, of which about 4,000 (25%) were called active. Roughly 26% stayed inconclusive and do not appear here. These entries were drawn from the full list. Values without a mark were called inactive. Calls follow the shape of the dose curve; as a rule, active = well fitted curve in the direction sought with a large enough effect; inconclusive = small, poorly fitted or top-dose-only effect, or effect the other way; inactive = no such curve, though single readings can be large or run the other way.
% is scaled to controls: 0 for no effect and ±100 for the full control effect.

This experiment deals with Cytochrome P450 2C9 (Homo sapiens) (UniProt P11712). The experiment is described as follows: Cytochrome panel assay with activity outcomes. As to conditions: recombinant CYP, pro-luciferin dealkylation, luminescence, p450-cyp2c9; series mostly up to 57.1 µM; activity, negative = inhibition: at the top concentration.
Chain of Cytochrome P450 2C9 (Homo sapiens) (P11712 whole entry, looked up): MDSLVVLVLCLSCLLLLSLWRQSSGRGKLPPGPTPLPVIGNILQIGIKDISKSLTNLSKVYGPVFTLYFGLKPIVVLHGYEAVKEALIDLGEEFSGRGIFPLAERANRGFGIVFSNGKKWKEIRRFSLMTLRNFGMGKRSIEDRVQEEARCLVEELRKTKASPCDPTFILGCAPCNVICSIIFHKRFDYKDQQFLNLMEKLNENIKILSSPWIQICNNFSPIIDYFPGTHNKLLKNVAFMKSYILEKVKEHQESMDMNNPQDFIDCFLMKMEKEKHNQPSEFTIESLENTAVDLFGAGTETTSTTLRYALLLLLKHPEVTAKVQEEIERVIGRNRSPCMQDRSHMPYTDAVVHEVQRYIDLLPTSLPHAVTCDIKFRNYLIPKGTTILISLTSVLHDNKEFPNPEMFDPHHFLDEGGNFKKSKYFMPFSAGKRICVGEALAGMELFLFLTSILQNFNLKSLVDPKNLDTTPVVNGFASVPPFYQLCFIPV
In the case of `COCCn1c(=O)c(-c2cc(F)cc(F)c2)nc2cnc(Oc3cccc(Cl)c3)nc21`, the AC50 was 3.98 µM (active).

Take `COc1ccc(-c2nc3cnc(N(C)C)nc3n(C[C@H]3CCCO3)c2=O)cc1`: the “activity, negative = inhibition” value is 25.1%.

For the compound `Nc1ncnc2c1ncn2[C@@H]1O[C@@H](C(=O)NC2CC2)[C@H](O)[C@@H]1O`, the “activity, negative = inhibition” value is 26.2%.

Regarding `COC(=O)CCCC(=O)O`, the activity, negative = inhibition is -1.69% [at 11.4 µM].

On to `N#CC1=C(N)OC2=C(C(=O)CCC2)C12CCC1(CC2)OCCO1`, for which the “activity, negative = inhibition” value was -53.9%.

Consider `O=c1c(-c2cccc(Cl)c2)nc2cncnc2n1-c1ccccc1`, for which the AC50 is 10 µM (active).

In the case of `CN1CCN(c2ncc3nc(-c4cc(F)cc(F)c4)c(=O)n(CCc4ccccc4)c3n2)CC1`, the “activity, negative = inhibition” value was -4.14%.

As for `CN1CCN(c2ncc3nc(CCc4ccccc4)c(=O)n(Cc4cccs4)c3n2)CC1`, the AC50 is 25.1 µM (active).

For `Cc1ccc(C(=O)C(OC(=O)CNS(=O)(=O)c2ccccc2)c2ccccc2)cc1` (stereo not given), the half-maximal activity concentration (AC50) was 7.08 µM (active).

With `CC(C)c1cccc2c([Si](C)(C)C)c3c(nc12)-c1cccc(=O)n1C3`, the AC50 is 2 µM (active).

As for `O=C(N/N=C/C=C/c1ccc([N+](=O)[O-])cc1)c1cccs1`, the “activity, negative = inhibition” value was -12.7%.

For the compound `COC(=O)C1=C(C)NC(C)=C([N+](=O)[O-])[C@@H]1c1ccccc1C(F)(F)F`, the AC50 is 0.158 µM (active).

As to `CS(=O)(=O)N1CCC2(CC1)CN(Cc1nccs1)C2`, the AC50 is 10 µM (active).

Take `COc1cccc(-c2cc(NCc3cccs3)ncn2)c1`: the activity, negative = inhibition is -10.2% [at 2.29 µM].

Regarding `CCCCn1c(SCC(=O)N2CCCC2)nc2c1c(=O)n(C)c(=O)n2C`, the “activity, negative = inhibition” value is -14.8%.

`CCCCNC(=O)[C@@H]1Cc2ccccc2N1C(=O)[C@H](N)CC`: the “activity, negative = inhibition” value is 13.9%.

Regarding `COc1ccccc1CNc1cc(-c2cccnc2)ncn1`, the activity, negative = inhibition was -0.576% [at 2.29 µM].

`O=C(Cc1ccccc1)N/N=C\c1ccc(Br)o1`: the half-maximal activity concentration (AC50) is 12.6 µM (active).

As to `CC1(C)CC(=O)C(CCCN2C(=O)c3ccccc3C2=O)C(=O)C1`, the AC50 was 17.8 µM (active).

In the case of `O=C1C=C(NCCc2cc(Br)c(O)c(Br)c2)C(=O)c2ncccc21`, the AC50 was 1.58 µM (active).

In the case of `CC(C)(C)c1ccccc1OCCN1CCCC1`, the “activity, negative = inhibition” value is 8.57%.

With `Cc1cc(=O)[nH]c2ccccc12`, the “activity, negative = inhibition” value is 25.9%.

On to `CC(=O)c1c(N=CN(C)C)nc(C)nc1-c1ccccc1`, for which the “activity, negative = inhibition” value was -16%.

Consider `O=C1CC(=Nc2ccccc2)NN1c1ccccc1`, for which the AC50 is 2.82 µM (active).

Consider `N[C@@H](Cc1ccccc1)C(=O)O`, for which the activity, negative = inhibition was 13.9% [at 11.4 µM].

For `COc1ccc(CC(=O)NCc2ccccn2)cc1OC`, the “activity, negative = inhibition” value was -10%.

For `N#C/C(=C\c1ccc(O)c(O)c1)C(=O)Nc1ccccc1`, the “activity, negative = inhibition” value is -18.9%.

Consider `CC(C)OC(=O)c1cc2c(ccn2C)n1CC(=O)N1CCC(Cc2ccccc2)CC1`, for which the AC50 was 14.1 µM (active).

Regarding `Cc1c(C)c2c(c(C)c1O)CC[C@@](C)(C(=O)O)O2`, the activity, negative = inhibition is 1.61% [at 25.6 µM].

Turning to `CCc1ccc(/C=C\C(=O)N2CCc3ccccc3C2)cc1`, the AC50 was 22.4 µM (active).

For `CO[C@H]1COC(=O)[C@@H](C)COC(=O)[C@@H](COCc2ccccc2)NC(=O)C/C=C\[C@H]1C`, the “activity, negative = inhibition” value is 6.52% [at 11.4 µM].

Turning to `Cc1c(/C=N/NC(=O)c2ccc3c(c2)OCO3)cnn1C`, the “activity, negative = inhibition” value was -16.9%.

For the compound `CCCCSc1nc(C)cc(NC(=S)Nc2ccc(OC)cc2)n1`, the “activity, negative = inhibition” value is -28%.

As for `Cc1ccc(-n2c(O)cnc2Nc2nc(C)cc(C)n2)cc1`, the “activity, negative = inhibition” value is 4.21%.

Consider `CCOc1ccccc1Nc1ccc(N)cc1S(=O)(=O)O`, for which the activity, negative = inhibition is -6.23% [at 11.4 µM].

As for `Cc1noc(C)c1C(=O)N1CCC[C@@]2(CCN(C(=O)Nc3cccc(F)c3)C2)C1`, the “activity, negative = inhibition” value was -5.02%.

Consider `Cc1ccnc(NS(=O)(=O)c2ccc(N=[N+]=[N-])cc2)n1`, for which the activity, negative = inhibition is -7.68% [at 11.4 µM].

For the compound `CN(C)Cc1ccccc1-c1ccc2ncnc(NCc3ccccc3)c2c1`, the “activity, negative = inhibition” value was -7.5% [at 2.29 µM].

Take `NCCNS(=O)(=O)c1ccc(N)cc1`: the activity, negative = inhibition is -0.285% [at 11.4 µM].

With `CSc1cccc(NC(=O)Cn2cccc2)c1`, the AC50 was 20 µM (active).

For the compound `CO[C@@H]1COC(=O)C/C=C\[C@@H](C)COC(=O)[C@H](COCc2ccccc2)NC(=O)C/C=C\[C@H]1C`, the activity, negative = inhibition is -9.13% [at 11.4 µM].

Take `c1ccc(CCCNc2nnnc3ccccc23)cc1`: the activity, negative = inhibition is -19.1% [at 11.4 µM].

With `Cc1cc(C)c(-c2cc([C@H](C)O/N=C3/[C@H]4OC4[C@@H](O)[C@H]4[C@H]3CCn3c(=O)n(-c5ccccc5)c(=O)n34)on2)c(C)c1` (stereo not given in full), the “activity, negative = inhibition” value is -29.1% [at 11.4 µM].

In the case of `CN(C)C(=O)c1ccc(-c2cc(N(C)Cc3ccco3)ncn2)cc1`, the activity, negative = inhibition was 0.869% [at 2.29 µM].

Consider `O=C(O)[C@H](CCc1ccccc1)N1C(=O)c2ccccc2C1=O`, for which the activity, negative = inhibition was -7.78% [at 11.4 µM].
